# Data: the supplement of paper PMC3545927
# The list shows a part of the results. How many sequences the whole screen found active is unknown.
# B1: HC1212 (peptide)
# chain: CATGMTTDNLAGNASASA
# B2: HC371 (peptide)
# chain: CAHLNSTALNAGNASASA
# B3: HC646 (peptide)
# chain: CAVEPVVFSQAGNASASA
# B4: HC2486 (peptide)
# chain: CASMPCSAHLAGNASASA
# B5: HC1682 (peptide)
# chain: CAQEECSQHLAGNASASA
# B6: HC445 (peptide)
# chain: CACVIGGAGNAGNASASA
# B7: FS-3045 (peptide)
# chain: CARQVRCVGNAGNASASA
# B8: FS-2447 (peptide)
# chain: CARQVRGVTQAGNASASA
# B9: FS-2422 (peptide)
# chain: CARKIRVNGTAGNASASA
# B10: FS-1726 (peptide)
# chain: CARKIRTVGNAGNASASA
# B11: FS-1766 (peptide)
# chain: CARQARRVGGAGNASASA
# B12: HC359 (peptide)
# chain: CASGFVSLLAAGNASASA
# B13: HC765 (peptide)
# chain: CAVFTDNSSPAGNASASA
# B14: HC1598 (peptide)
# chain: CAEPLDLPPIAGNASASA
# B15: HC1097 (peptide)
# chain: CAVPSTEDLVAGNASASA
# B16: HC1030 (peptide)
# chain: CAASRQAEVIAGNASASA
# B17: FS-3124 (peptide)
# chain: CARVRRAWVIAGNASASA
# B18: FS-1667 (peptide)
# chain: CAAVRRLVGNAGNASASA
# B19: FS-2107 (peptide)
# chain: CARVRRAVRIAGNASASA
# B20: FS-3175 (peptide)
# chain: CARVRRRSVQAGNASASA
# B21: FS-2622 (peptide)
# chain: CARVRRANTFAGNASASA
# B22: FS-3240 (peptide)
# chain: CARVRRLVRHAGNASASA
# B23: FS-3120 (peptide)
# chain: CARVMRWNSKAGNASASA
# B24: HC955 (peptide)
# chain: CAYQATVCARAGNASASA
# B25: HC616 (peptide)
# chain: CAYFVRVQGLAGNASASA
# B26: HC503 (peptide)
# chain: CALSTGLIHLAGNASASA
# B27: HC783 (peptide)
# chain: CAAAQGYKVLAGNASASA
# Target: furin, P09958
# Test: furin cleavage Z-score vs untreated control; higher = more cleavage, active = 3.5 or more, inactive = 1 or less, 8 variable residues between constant flanks
# Method in brief: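 Read counts from sequencing released DNA gave abundance for each bead-bound 8-mer peptide–cDNA fusion cut by purified furin over 7.5, 15 or 30 min. The cleavage Z-score compares log counts with furin-free reactions after lowess adjustment and median absolute deviation scaling.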
# 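Also: purified furin at 1:10 enzyme:substrate in 50 mM HEPES pH 7.5.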
# Chain of furin, P09958 (P09958 whole entry): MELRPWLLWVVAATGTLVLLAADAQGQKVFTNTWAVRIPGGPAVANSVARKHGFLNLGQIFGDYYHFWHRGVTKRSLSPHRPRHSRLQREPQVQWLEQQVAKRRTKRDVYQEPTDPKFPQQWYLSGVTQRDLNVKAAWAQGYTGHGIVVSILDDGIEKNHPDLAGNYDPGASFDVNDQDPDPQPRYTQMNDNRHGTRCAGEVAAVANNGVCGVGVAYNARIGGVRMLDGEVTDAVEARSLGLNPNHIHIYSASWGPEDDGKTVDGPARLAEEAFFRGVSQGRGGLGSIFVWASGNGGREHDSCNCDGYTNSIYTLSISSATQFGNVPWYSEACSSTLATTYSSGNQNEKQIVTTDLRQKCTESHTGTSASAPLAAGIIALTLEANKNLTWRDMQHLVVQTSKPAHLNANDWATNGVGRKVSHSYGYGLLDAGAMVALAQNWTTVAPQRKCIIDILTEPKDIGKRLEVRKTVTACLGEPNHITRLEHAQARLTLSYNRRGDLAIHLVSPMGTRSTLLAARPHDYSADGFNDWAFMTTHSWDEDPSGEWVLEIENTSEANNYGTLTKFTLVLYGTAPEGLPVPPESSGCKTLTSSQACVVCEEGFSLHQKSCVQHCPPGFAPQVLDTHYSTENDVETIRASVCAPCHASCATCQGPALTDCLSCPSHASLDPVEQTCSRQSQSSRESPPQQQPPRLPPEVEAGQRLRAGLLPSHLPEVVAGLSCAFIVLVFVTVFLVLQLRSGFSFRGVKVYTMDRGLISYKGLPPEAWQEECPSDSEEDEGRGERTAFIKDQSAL
Sequence,furin cleavage Z-score (7.5 min),furin cleavage Z-score (15 min),furin cleavage Z-score (30 min)
B1,-0.509 (inactive),1.51,-0.989 (inactive)
B2,1.65,0.509 (inactive),0.52 (inactive)
B3,-0.426 (inactive),0.0995 (inactive),-0.8 (inactive)
B4,-0.177 (inactive),1.03,-0.00604 (inactive)
B5,-0.746 (inactive),0.819 (inactive),1.15
B6,-1.36 (inactive),-2.02 (inactive),-1.24 (inactive)
B7,3.15,3.4,5.33 (active)
B8,-1.36 (inactive),0.0563 (inactive),0.556 (inactive)
B9,-0.334 (inactive),0.321 (inactive),-1.68 (inactive)
B10,5.44 (active),7.79 (active),7.77 (active)
B11,-0.614 (inactive),-0.316 (inactive),-0.000733 (inactive)
B12,0.181 (inactive),0.268 (inactive),0.641 (inactive)
B13,-0.215 (inactive),-0.103 (inactive),0.299 (inactive)
B14,0.806 (inactive),1.44,0.441 (inactive)
B15,-2.52 (inactive),-0.505 (inactive),0.561 (inactive)
B16,-0.216 (inactive),-0.538 (inactive),-1.56 (inactive)
B17,1.98,4.98 (active),7.77 (active)
B18,-1.38 (inactive),-1.34 (inactive),-1.08 (inactive)
B19,2.88,2.85,5.12 (active)
B20,0.273 (inactive),0.235 (inactive),0.754 (inactive)
B21,3.44,5.83 (active),5.99 (active)
B22,12.5 (active),11.6 (active),9.85 (active)
B23,-0.31 (inactive),0.804 (inactive),2.88
B24,1.06,0.432 (inactive),-1.24 (inactive)
B25,0.749 (inactive),0.0281 (inactive),0.654 (inactive)
B26,1.35,0.833 (inactive),1.12
B27,0.259 (inactive),0.477 (inactive),-0.5 (inactive)
